According to PubChem BioAssay AID1851 (National Center for Advancing Translational Sciences (NCATS), 2009):
The campaign covered roughly 16,000 compounds. About 5,100 (32%) were called active. Roughly 25% stayed inconclusive and do not appear here. This is one part of the list. Unmarked numbers belong to inactive results. Calls follow the shape of the dose curve; as a rule, active = well fitted curve in the direction sought with a large enough effect; inconclusive = small, poorly fitted or top-dose-only effect, or effect the other way; inactive = no such curve, though single readings can be large or run the other way.

Molecular target: Cytochrome P450 3A4 (Homo sapiens) (UniProt P08684)
Sequence (P08684 whole entry, looked up): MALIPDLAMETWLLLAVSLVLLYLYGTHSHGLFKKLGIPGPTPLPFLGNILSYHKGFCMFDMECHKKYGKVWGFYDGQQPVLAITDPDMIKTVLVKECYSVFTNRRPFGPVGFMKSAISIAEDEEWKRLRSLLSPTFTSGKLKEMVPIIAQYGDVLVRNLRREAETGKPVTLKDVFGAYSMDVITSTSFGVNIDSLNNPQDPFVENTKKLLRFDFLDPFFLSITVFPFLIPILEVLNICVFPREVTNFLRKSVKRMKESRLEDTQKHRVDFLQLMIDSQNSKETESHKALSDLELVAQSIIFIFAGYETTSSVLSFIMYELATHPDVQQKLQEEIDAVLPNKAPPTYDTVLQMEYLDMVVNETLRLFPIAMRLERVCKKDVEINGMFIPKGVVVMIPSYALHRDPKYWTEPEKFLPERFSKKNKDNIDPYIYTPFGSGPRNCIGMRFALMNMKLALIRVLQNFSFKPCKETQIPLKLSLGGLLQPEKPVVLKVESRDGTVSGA
Test: Cytochrome panel assay with activity outcomes
Conditions: recombinant CYP, pro-luciferin dealkylation, luminescence, p450-cyp3a4; series mostly up to 57.1 µM
% is scaled to controls: 0 for no effect and ±100 for the full control effect.

SMILES	AC50	activity, negative = inhibition
CCn1c(COc2ccc(OC)cc2)nc2ccccc21	1.26 µM (active)	
C=CCc1cccc2cc(C(=O)N(CC)CC)c(=O)oc12	11.2 µM (active)	
COc1ccccc1OCc1ccc(C(=O)N(C)C)o1		4.32% [at 2.29 µM]
O=C(O)CN1CCN(Cc2ccccc2)C1=O	inactive	
COc1ccc(S(=O)(=O)NC2(C(F)(F)F)N=C3SCCN3C2=O)cc1 (stereo not given)	inactive	
COc1ccc(NC(=O)C2c3cc(OC)c(OC)cc3C(=O)N(C)C2c2cccnc2)cc1OC (stereo not given)	25.1 µM (active)	
COc1ccc(NC(=O)N2CC3(CCN(C(=O)c4cccn4C)CC3)C2)cc1	inactive	
Cc1cc(Cc2cc(Cc3cc(C)cc(C(C)(C)C)c3O)c(C)cc2C)c(O)c(C(C)(C)C)c1		-23.1% [at 11.4 µM]
Cc1nc2cnc(Nc3ccccc3)nc2n(Cc2cccs2)c1=O	7.94 µM (active)	
O=C(c1cccc(F)c1)N1CCC[C@@]2(CCN(Cc3nccs3)C2)C1	7.94 µM (active)	
CN(C)CC[C@H](c1ccc(Br)cc1)c1ccccn1	inactive	
Cc1ccc(CNC(=O)C2CCC(=O)N2C2CCCCC2)cc1 (stereo not given)	7.94 µM (active)	
COCCN=C1Sc2nc3c(C)cccc3cc2CN1Cc1ccco1	14.1 µM (active)	
COCCNc1cc(-c2ccccc2C)ncn1	inactive	
Cc1cccc(C)c1NC(=O)CCN1C(=O)C2C3CCC(C3)C2C1=O (stereo not given)		0.821% [at 2.29 µM]
COc1cc2c(cc1NC(=O)Nc1ccccc1)oc1ccccc12	inactive	
Cc1onc(-c2ccccc2)c1C(=O)NCCc1c[nH]c2ccccc12	8.91 µM (active)	
Cc1ccc(N(C(=O)C(F)(F)F)C(C(=O)NC2CCCCC2)c2cccs2)cc1C (stereo not given)	6.31 µM (active)	
CCOc1ccc(C(C)=O)cc1N1C(=O)C2C(C1=O)C1C=CC2C12CC2 (stereo not given)	inactive	
CN(Cc1ccco1)c1nc(-c2cccc(C#N)c2)nc2ccccc12	12.6 µM (active)	
CN(C)c1nc(-c2ccccc2C(F)(F)F)nc2ccccc12	inactive	
COc1ccc(NC(=O)c2ccc(COc3ccccc3)o2)cc1	22.4 µM (active)	

SMILES	AC50	activity, negative = inhibition
CC[C@H](C)[C@@H]1O[C@]2(CC[C@@H]1C)C[C@H]1C[C@H](CC=C(C)[C@@H](O[C@@H]3C[C@H](OC)[C@H](O[C@@H]4C[C@H](OC)[C@H](O)[C@H](C)O4)[C@H](C)O3)[C@@H](C)C=CC=C3CO[C@@H]4[C@@H](O)C(C)=C[C@@H](C(=O)O1)[C@]34O)O2		-24.7% [at 25.6 µM]
C=CCNC(=S)N/N=C/c1ccc(OCc2ccccc2)cc1	inactive	
CCOC(=O)C1(C(=O)O)NC(=O)CC1c1ccccc1 (stereo not given)	inactive	
COCCn1c(=O)c(-c2ccccc2)nc2cnc(Oc3ccc(OC)cc3)nc21	1 µM (active)	
CC1(C)OC(=O)NC1=O		-5.49% [at 25.6 µM]
O=c1oc2cc(N=Cc3ccc4c(c3)OCO4)ccc2c2ccccc12	3.98 µM (active)	
Cn1c(Cc2cccc3ccccc23)nnc1SCC(=O)N1CCN(c2ccccc2)CC1	1.58 µM (active)	
COc1ccc(CNc2cc(-c3ccccc3Cl)ncn2)c(OC)c1	6.31 µM (active)	
Brc1ccc2cccnc2c1	inactive	
FC(F)(F)c1ccccc1-c1cncnc1NCCN1CCOCC1	0.794 µM (active)	
Cc1ccc(S(=O)(=O)N2CCN(C(=O)C3COc4ccccc4O3)CC2)cc1C (stereo not given)	11.2 µM (active)	
O=C(O)[C@@H](O)[C@@H](O)[C@@H](O[C@H]1O[C@@H](CO)[C@@H](O)[C@@H](O)[C@@H]1O)[C@@H](O)CO	inactive	
O=[N+]([O-])/C=C\c1cc2ccccc2[nH]1		-22.3% [at 11.4 µM]
COc1cccc(-c2ccc3ncnc(NCc4cccs4)c3c2)c1	7.94 µM (active)	
COC(=O)C1C(O)=C(C=NCc2ccccc2)C(=O)CC1(C)C (stereo not given)	inactive	
CCOC(=O)c1c(C)c(C(=O)N2CCN(C(=O)c3ccco3)CC2)c(C)n1C	inactive	
Nc1c2c(nc3ccccc13)CCCC2	inactive	
COc1ccc(NC(=O)COC(=O)c2c(-c3ccccc3)noc2C)cc1	7.08 µM (active)	
Cn1c(-c2ccc(F)cc2)cnc1NCc1cccc(F)c1	8.91 µM (active)	
Cc1nc2c(ccc3nc(NC(=O)c4ccc5c(c4)OCCO5)sc32)s1	6.31 µM (active)	
Cc1cccc(Oc2ncnc3onc(C)c23)c1C	inactive	
CC(=O)Nc1ccc(S(=O)(=O)NCC2CCC(C(=O)NCCC(C)C)CC2)cc1 (stereo not given)	17.8 µM (active)	

SMILES	AC50	activity, negative = inhibition
CNC(=S)Nc1ccc(Nc2ccccc2)cc1	inactive	
COc1ccccc1CN1CCC2(CC1)CCN(C(=O)c1cccn1C)CC2	inactive	
Cc1cccc(C)c1NC(=O)C[N+](C)(C)C	inactive	
CC(=O)Nc1ccc(NC(=O)C/C(C)=N/NC(=O)C(=O)N2CCCC2)cc1	inactive	
CCOC(=O)Cc1csc(NS(=O)(=O)c2ccccc2)n1		6.45% [at 2.29 µM]
CCCOc1ccc(-c2nc(N)n[nH]2)cc1		8.08% [at 11.4 µM]
Cc1ccc(NC(=O)Nc2ncccc2C)cc1		-13.7% [at 2.29 µM]
O=C(Nc1nc2ccc(F)cc2s1)C1CCCO1 (stereo not given)	inactive	
C[N+](C)(C)CCCCCC[N+](C)(C)C	inactive	
CC(=O)NN1C(=O)c2ccc(Oc3ccc([N+](=O)[O-])cc3)cc2C1=O	inactive	
CCc1nnc(NC(=O)C2CCN(C(=O)NC3CCCCC3)CC2)s1	inactive	
O=C(c1cc2sccc2n1Cc1ccccc1)N1CCN(c2nc3ccccc3s2)CC1	0.631 µM (active)	
CN(C)C[C@H]1CCC2=C(C1=O)C(c1ccc(Cl)c(Cl)c1)C1=C(CC[C@H](CN(C)C)C1=O)O2	0.398 µM (active)	
N#Cc1ccccc1NC(=O)Nc1cccs1	inactive	
Cc1sc2nc(SCc3nc(-c4cccs4)no3)n(-c3ccccc3)c(=O)c2c1C	inactive	
COCCn1c(=O)c(-c2cccc(C#N)c2)nc2cnc(OCc3ccccc3)nc21	10 µM (active)	
OC(COCc1ccccc1)Cn1cnc2ccccc21 (stereo not given)	3.98 µM (active)	
COC(=O)c1ccc(/C=N\NC(=O)c2ccc(C)cc2Cl)cc1	3.55 µM (active)	
CN(C)S(=O)(=O)c1ccc(NC(=O)c2cc(F)c(F)cc2Cl)cc1	inactive	
CCC(NC(=O)c1ccccc1NC(=O)c1ccco1)C(=O)NC1CCCCC1 (stereo not given)	6.31 µM (active)	
Cc1ccc(S(=O)(=O)ON=C2CCN(S(=O)(=O)c3ccccc3)CC2)cc1	inactive	
